Data published in PubChem BioAssay.
“And” between values parts separate entries of the source, which are not always exact repeats. Equal entries are not always repeated. The source made the active and inactive calls. Unless noted, the rule behind the calls is not given here.

How the values were obtained:
[1] = system: Wnt5a (protein binding on small-molecule microarray); experiment: Wnt5a binders on small-molecule microarray, primary screen, biophysical, 635/667 nm fluorescence (AID 1142); settings: 635 nm fluorescence, higher = more signal;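 note: fluorescence read at 667 nm with signal to noise per printed feature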
[2] = cell viability in Huh7 cells, primary screen, cytotoxicity control for HCV replication inhibitor project, CellTiter-Glo luminescence, basal, 48 h (AID 1143); settings: Huh7 HCV replicon, higher = more signal, called active from +8 up or from −8 down;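 note: Huh7 hepatoma cells carrying a hepatitis C replication reporter with no stimulus; test concentration not given here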
[3] = P. aeruginosa biofilm formation inhibitors, primary screen, PAO1 strain, BacTiter-Glo luminescence, LB-PBS (AID 1144); settings: 12 h, higher = more signal
[4] = CREB reporter modulators without forskolin, primary screen, cell-based, PC12, CRE-LacZ reporter, unstimulated (AID 1145); settings: no forskolin, luminescence, 4.5 h, higher = more signal, called active from +8 up or from −8 down
[5] = CREB reporter modulators under forskolin, primary screen, cell-based, PC12, CRE-LacZ reporter, forskolin-stimulated (AID 1146); settings: luminescence, 4.5 h, higher = more signal, called active from +8 up or from −8 down;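 note: PC12 cells with 6xCRE LacZ reporter stimulated by forskolin 10 µM; beta-galactosidase reporter signal reflecting CREB driven transcription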
[6] = molecular target: Streptavidin (Streptomyces avidinii) (UniProt P22629); experiment: streptavidin binders on small-molecule microarray, primary screen, artefact control for SMM compound annotation, biophysical, 635/667 nm fluorescence (AID 1147); settings: streptavidin binding, higher = more signal;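 note: signal reflects streptavidin binding to arrayed compounds as a control protein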
Chain of Streptavidin (Streptomyces avidinii) (P22629 whole entry, looked up): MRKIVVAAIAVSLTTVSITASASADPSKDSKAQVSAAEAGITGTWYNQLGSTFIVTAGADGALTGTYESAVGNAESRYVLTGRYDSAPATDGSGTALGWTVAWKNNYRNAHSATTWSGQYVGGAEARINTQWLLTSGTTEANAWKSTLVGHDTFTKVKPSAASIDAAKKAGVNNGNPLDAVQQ

[7] = small-molecule binders of probe aInhba, primary screen, biochemical, small-molecule microarray, 635/667 nm fluorescence (AID 1148); settings: higher = more signal;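 note: score merges 667nm spot fluorescence with signal-to-noise for antibody binding to printed compounds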
Torsin-1A (Homo sapiens) [8] = molecular target: Torsin-1A (Homo sapiens) (UniProt O14656); experiment: torsin A binders from cell lysate, primary screen, small-molecule microarray, wild-type, 635/667 nm (AID 1149); settings: COS7 hTOR1A-WT lysate, 635 nm fluorescence, higher = more signal
Chain of Torsin-1A (Homo sapiens) (O14656 whole entry, looked up): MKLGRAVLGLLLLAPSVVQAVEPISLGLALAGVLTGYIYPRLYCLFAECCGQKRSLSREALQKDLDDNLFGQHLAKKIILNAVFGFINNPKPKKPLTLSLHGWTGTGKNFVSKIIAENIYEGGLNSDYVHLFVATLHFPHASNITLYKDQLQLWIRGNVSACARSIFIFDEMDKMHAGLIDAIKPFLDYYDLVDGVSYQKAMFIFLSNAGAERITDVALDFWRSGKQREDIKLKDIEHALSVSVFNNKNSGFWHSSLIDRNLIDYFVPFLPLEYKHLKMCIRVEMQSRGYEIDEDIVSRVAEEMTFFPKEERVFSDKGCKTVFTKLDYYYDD

Torsin-1A (Homo sapiens) [9] = molecular target: Torsin-1A (Homo sapiens) (UniProt O14656); experiment: small-molecule binders of mutant TOR1A in lysate, primary screen, cell lysate, small-molecule microarray, COS7 lysate, 635/667 nm fluorescence (AID 1150); settings: COS7 hTOR1A mutant lysate, 635 nm fluorescence, higher = more signal;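 note: score pools 667 nm emission and signal to noise measuring lysate protein binding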
[10] = system: Sonic hedgehog protein (Shh); experiment: small-molecule binders of Shh protein, primary screen, biochemical, small-molecule microarray, 635/667 nm fluorescence (AID 1151); settings: small-molecule microarray binding, 635 nm fluorescence; higher = more signal;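 note: Shh protein binding to compounds spotted on small-molecule microarray slides; score combines spot fluorescence intensity with signal-to-noise across triplicate slides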
[11] = E. coli DRC41 culture turbidity changes, primary screen, E. coli filamentation inducer project, strain DRC41, OD650, 48 h (AID 1152);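 note: E. coli MC1000 strain DRC41 lacking acrAB efflux pump and sulA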; settings: E. coli DRC41 (acrAB sulA), higher = more signal, called active from +8 up or from −8 down
[12] = small-molecule binders of probe aLefty1, primary screen, biochemical, small-molecule microarray, 635/667 nm fluorescence (AID 1153); settings: higher = more signal;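 note: score merges spot fluorescence with signal-to-noise ratio from the scanned slide images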
[13] = PSAC antagonists in infected red cells, primary screen, cell-based, P. falciparum Indochina, OD700, 1 h (AID 1154); settings: P. falciparum Indochina infected RBC osmotic lysis, higher = more signal, called active from +8 up or from −8 down
[14] = PSAC antagonists in infected red cells, primary screen, cell-based, P. falciparum Indochina, OD700, 2 h (AID 1155);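 note: lysis reports solute entry through the parasite surface anion channel PSAC; channel blockers reduce lysis of infected cells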; settings: P. falciparum Indochina infected erythrocytes, osmotic lysis OD700; higher = more signal, called active from +8 up or from −8 down
[15] = osmotic lysis modulators in infected erythrocytes, primary screen, PSAC antagonist project, cell-based, P. falciparum Indochina, OD700, 3 h (AID 1156); settings: higher = more signal, called active from +8 up or from −8 down
[16] = PSAC antagonists in infected red cells, primary screen, cell-based, P. falciparum Indochina, OD700, 18 h (AID 1157); settings: P. falciparum Indochina infected erythrocytes, osmotic lysis OD700, 18 h; higher = more signal, called active from +8 up or from −8 down
[17] = modulators of S6 phosphorylation in cells, primary screen, cell-based, A549, cytoblot, luminescence, serum-stimulated (AID 1158); settings: A549 phospho-S6 cytoblot, 5 h, higher = more signal;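 note: serum-stimulated A549 lung adenocarcinoma cells; signal is phosphorylated S6 detected by cytoblot immunostaining with HRP secondary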
[18] = molecular target: NADPH oxidase 2 (Homo sapiens) (UniProt P04839); experiment: NOX2-dependent H2O2 signal modulators, primary screen, NOX inhibitor project, cell-based, HEK293-NOX2, PMA-stimulated, Amplex Red fluorescence (AID 1159); settings: 45 min, higher = more signal, called active from +8 up or from −8 down; note: test concentration not given here
Chain of NADPH oxidase 2 (Homo sapiens) (P04839 whole entry, looked up): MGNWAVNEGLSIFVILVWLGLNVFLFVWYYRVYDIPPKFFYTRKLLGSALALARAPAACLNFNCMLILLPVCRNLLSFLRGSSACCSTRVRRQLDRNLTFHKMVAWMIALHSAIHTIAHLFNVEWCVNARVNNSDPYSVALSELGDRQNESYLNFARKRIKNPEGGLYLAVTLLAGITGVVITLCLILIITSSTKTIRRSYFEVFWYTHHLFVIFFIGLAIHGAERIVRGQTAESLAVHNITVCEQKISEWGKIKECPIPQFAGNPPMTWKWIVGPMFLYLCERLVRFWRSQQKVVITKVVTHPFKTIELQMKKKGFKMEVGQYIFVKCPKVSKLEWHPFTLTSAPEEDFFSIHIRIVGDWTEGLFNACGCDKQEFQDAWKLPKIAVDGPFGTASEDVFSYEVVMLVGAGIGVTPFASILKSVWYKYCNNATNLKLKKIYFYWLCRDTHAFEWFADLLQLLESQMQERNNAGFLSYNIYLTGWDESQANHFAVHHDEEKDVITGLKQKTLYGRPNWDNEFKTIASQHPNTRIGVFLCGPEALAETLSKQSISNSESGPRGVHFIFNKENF

[19] = molecular target: NADPH oxidase 4 (Homo sapiens) (UniProt Q9NPH5); experiment: NOX4-dependent H2O2 signal modulators, primary screen, NOX inhibitor project, cell-based, HEK293-NOX4, tetracycline-induced, Amplex Red fluorescence (AID 1160); settings: 45 min, higher = more signal, called active from +8 up or from −8 down
Chain of NADPH oxidase 4 (Homo sapiens) (Q9NPH5 whole entry, looked up): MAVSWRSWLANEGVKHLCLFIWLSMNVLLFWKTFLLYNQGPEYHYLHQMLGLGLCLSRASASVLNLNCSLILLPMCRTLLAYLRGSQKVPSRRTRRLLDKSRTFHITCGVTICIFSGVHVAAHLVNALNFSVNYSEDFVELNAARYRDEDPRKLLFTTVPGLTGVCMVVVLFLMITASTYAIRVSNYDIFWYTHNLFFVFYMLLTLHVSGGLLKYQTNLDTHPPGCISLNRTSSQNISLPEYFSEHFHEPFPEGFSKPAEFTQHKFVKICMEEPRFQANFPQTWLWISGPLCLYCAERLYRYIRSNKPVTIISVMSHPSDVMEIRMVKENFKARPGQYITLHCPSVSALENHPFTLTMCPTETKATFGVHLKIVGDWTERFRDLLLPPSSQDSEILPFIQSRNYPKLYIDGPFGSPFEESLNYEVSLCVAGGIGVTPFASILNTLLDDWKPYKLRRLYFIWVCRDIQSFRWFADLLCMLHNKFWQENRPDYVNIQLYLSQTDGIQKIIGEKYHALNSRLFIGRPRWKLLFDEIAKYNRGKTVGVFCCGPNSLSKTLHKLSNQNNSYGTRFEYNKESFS

[20] = molecular target: NADPH oxidase 5 (Homo sapiens) (UniProt Q96PH1); experiment: NOX5-dependent H2O2 signal modulators, primary screen, NOX inhibitor project, cell-based, HEK293-NOX5, Amplex Red fluorescence (AID 1161); settings: HEK293-NOX5, ionomycin, 45 min, higher = more signal
Chain of NADPH oxidase 5 (Homo sapiens) (Q96PH1 whole entry, looked up): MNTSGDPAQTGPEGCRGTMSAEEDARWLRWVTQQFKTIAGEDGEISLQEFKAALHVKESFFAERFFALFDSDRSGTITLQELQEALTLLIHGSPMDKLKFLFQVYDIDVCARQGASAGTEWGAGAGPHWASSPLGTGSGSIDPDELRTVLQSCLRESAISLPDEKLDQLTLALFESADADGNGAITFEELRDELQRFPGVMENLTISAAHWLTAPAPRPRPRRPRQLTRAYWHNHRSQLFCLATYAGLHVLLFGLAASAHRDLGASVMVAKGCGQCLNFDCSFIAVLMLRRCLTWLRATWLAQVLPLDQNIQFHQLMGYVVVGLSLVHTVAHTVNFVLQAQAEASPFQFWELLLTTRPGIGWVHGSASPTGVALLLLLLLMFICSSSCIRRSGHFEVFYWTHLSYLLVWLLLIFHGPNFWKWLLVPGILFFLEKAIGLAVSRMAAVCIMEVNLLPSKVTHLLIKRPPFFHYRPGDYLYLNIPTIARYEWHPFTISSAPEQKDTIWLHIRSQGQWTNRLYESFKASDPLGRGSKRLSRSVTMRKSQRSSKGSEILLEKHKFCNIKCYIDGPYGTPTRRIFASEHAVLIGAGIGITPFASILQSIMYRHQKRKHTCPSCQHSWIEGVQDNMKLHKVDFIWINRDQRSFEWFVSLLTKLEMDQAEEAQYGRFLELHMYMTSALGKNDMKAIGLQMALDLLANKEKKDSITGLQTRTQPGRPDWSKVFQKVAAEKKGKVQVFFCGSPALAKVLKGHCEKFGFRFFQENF

| SMILES | composite z-score [1] | z-score [2] | z-score [3] | z-score [4] | z-score [5] | composite z-score [6] | composite z-score [7] | composite z-score (Torsin-1A (Homo sapiens) [8]) | composite z-score (Torsin-1A (Homo sapiens) [9]) | composite z-score [10] | z-score [11] | composite z-score [12] | z-score [13] | z-score [14] | z-score [15] | z-score [16] | z-score [17] | z-score [18] | z-score [19] | z-score [20] |
| --- | --- | --- | --- | --- | --- | --- | --- | --- | --- | --- | --- | --- | --- | --- | --- | --- | --- | --- | --- | --- |
| C[C@@H]1CC[C@H]2C(=O)NC[C@@H](O)CN2[C@H]1c1ccc(Br)cc1 | -0.0755 and 0.0111 | 0.3 (inactive) and 0.139 (inactive) | 0.721 (inactive) and 0.543 (inactive) | 0.649 (inactive) and 0.108 (inactive) | 0.797 (inactive) and 0.187 (inactive) | -0.161 and -0.289 | -0.0762 and -0.128 | 0.0335 and 0.266 | 0.0464 and -0.352 | 0.264 and -0.0212 | -1.08 (inactive) and -0.445 (inactive) | -0.426 and -0.017 | 0.211 (inactive) and -0.0955 (inactive) | -0.0378 (inactive) and 0.0974 (inactive) | -0.114 (inactive) and -0.125 (inactive) | -0.218 (inactive) and 0.0277 (inactive) | 0.53 and -0.753 | -0.807 (inactive) and 0.12 (inactive) | 0.283 (inactive) and 0.229 (inactive) | 0.646 and 0.135 |
| C=CCN(CCCCC)C(=O)C(c1cccs1)N(C(=O)/C=C\C(=O)O)c1ccc(CCO)cc1 (centres undefined) | -0.909 and -0.947 | 0.162 (inactive) and 0.193 (inactive) | 0.0224 (inactive) and -0.188 (inactive) | 0.459 (inactive) and 0.597 (inactive) | -0.343 (inactive) and -0.244 (inactive) | -1.72 and -1.16 | -0.331 and -0.0021 | -2.38 and -1.69 | -1.96 and -1.51 | -0.975 and -0.587 | 0.539 (inactive) and 0.137 (inactive) | -0.147 and -0.15 | 0.0722 (inactive) and -0.629 (inactive) | 0.181 (inactive) and -0.255 (inactive) | -0.533 (inactive) and -0.741 (inactive) | 0.0113 (inactive) and 0.0094 (inactive) | 0.0901 and -0.111 | 0.259 (inactive) and -0.0131 (inactive) | -0.6 (inactive) and -0.665 (inactive) | 0.614 and 0.19 |
| COC(=O)CC=C[C@@H](C)[C@@H](CO)NS(=O)(=O)c1ccc(C)cc1 | 0.234 and 0.125 | 0.577 (inactive) and -0.18 (inactive) | 0.773 (inactive) and -0.379 (inactive) | 1.1 (inactive) and 0.288 (inactive) | -0.196 (inactive) and -0.693 (inactive) | -0.183 and 0.469 | -0.05 and 0.0248 | 0.448 and 0.478 | 0.32 and 1.08 | 0.759 and 1.44 | -0.242 (inactive) and 0.0668 (inactive) | -0.0971 and -0.148 | -0.577 (inactive) and 5.54 (inactive) | -0.08 (inactive) and 1.47 (inactive) | 0.245 (inactive) and 0.644 (inactive) | -0.145 (inactive) and 1.05 (inactive) | -0.244 and 0.392 | -0.132 (inactive) and 0.154 (inactive) | -0.00804 (inactive) and 0.453 (inactive) | -0.00181 and 0.301 |
| CC(CO)N1C(=O)[C@@H]2C3C(=O)OCCC=C[C@H]3OC23C=CCN(Cn2nnc4ccccc42)C(=O)[C@@H]13 (some centres undefined) | -0.757 and 0.0538 | -0.095 (inactive) and -0.464 (inactive) | 0.422 (inactive) and -0.131 (inactive) | -0.208 (inactive) and -1.44 (inactive) | -0.372 (inactive) and 0.774 (inactive) | -0.909 and -0.228 | -0.0675 and -0.0405 | -1.13 and 1.95 | -0.987 and 0.603 | -1.26 and 0.935 | 0.326 (inactive) and -0.353 (inactive) | -0.199 and 0.241 | 0.464 (inactive) and 3.04 (inactive) | -0.0088 (inactive) and 0.83 (inactive) | 0.879 (inactive) and 0.711 (inactive) | 0.163 (inactive) and 0.114 (inactive) | 0.798 and 0.483 | 1.14 (inactive) and 1.44 (inactive) | 0.249 (inactive) and 0.774 (inactive) | 1.47 and 2.83 |
| CC(C)N1CC=CC23O[C@@H]4C=CCCOC(=O)C4[C@H]2C(=O)N(C(C)CO)[C@@H]3C1=O (some centres undefined) | 0.797 and -0.143 | -0.909 (inactive) and 0.0354 (inactive) |  | -0.631 (inactive) and -0.753 (inactive) | -0.0522 (inactive) and -0.428 (inactive) | -0.55 and 1.17 | -0.128 and -0.176 | 0.0687 and -0.403 | -0.0439 and 0.0427 | -0.0042 and -0.188 | 2.39 (inactive) and 2.01 (inactive) | 0.0004 and -0.147 | 0.339 (inactive) and 1.47 (inactive) | -0.917 (inactive) and -0.564 (inactive) | -0.0544 (inactive) and 0.331 (inactive) | -1.54 (inactive) and -0.97 (inactive) | 0.22 and -0.109 | 1.94 (inactive) and 1.59 (inactive) | 0.808 (inactive) and 0.594 (inactive) | 2.17 and 1.76 |
| C=CCN(CCCCC)C(=O)C1N(CCCCCCO)C(=O)C2C(C(=O)O)C3C=CC21O3 (centres undefined) | -0.332 and -1.43 | 0.289 (inactive) and 0.729 (inactive) | 1.69 (inactive) and 2.31 (inactive) | 0.333 (inactive) and -0.497 (inactive) | -0.587 (inactive) and -0.0866 (inactive) | -1.69 and -1.59 | -0.173 and -0.233 | -2.55 and -3.31 | -1.53 and 0.765 | -0.661 and -1.21 | -0.559 (inactive) and -0.794 (inactive) | -0.191 and 0.29 | 0.0275 (inactive) and 0.375 (inactive) | -0.76 (inactive) and 0.22 (inactive) | -0.627 (inactive) and -0.419 (inactive) | -0.33 (inactive) and 0.404 (inactive) | -0.539 and -0.626 | 1.07 (inactive) and 0.619 (inactive) | -0.208 (inactive) and -0.169 (inactive) | 1.08 and 1.26 |
